Measurements from the supplement of paper PMC6555819.

Legend:
Assay in all cases: PBM binding z-score (relative to random genomic background probes); higher = stronger binding; sequences stand for … in GC…GCGATTGACAGCGTAGAATGAAGG
[1] = tested on: PPARg:RXRa DBDmut IVT, anti-RXR (DBD mutation: RXRa K156A/R161A, NR concentration 270 nM, RXRa partner concentration 90 nM)
Procedure, shortened: (§1)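 Binding z-scores were set against random background probes. The data came from custom Agilent 4×180K protein-binding microarrays carrying double-stranded probes with 34-nt variable regions, incubated 1 h with ligand-free nuclear receptor dimers. Partner-specific antibodies detected binding, and scanned fluorescence was regression-normalized.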

[2] = tested on: PPARg:RXRa IVT, anti-PPARg (NR concentration 270 nM, RXRa partner concentration 90 nM)
Procedure, shortened: as §1

[3] = tested on: PPARg DBDmut:RXRa IVT, anti-PPARg (DBD mutation: PPARg1 K132A/R137A, NR concentration 270 nM, RXRa partner concentration 90 nM)
Procedure, shortened: as §1

[4] = tested on: PPARg DBDmut IVT, anti-PPARg (DBD mutation: PPARg1 K132A/R137A, NR concentration 270 nM)
Procedure, shortened: as §1

[5] = tested on: PPARg homodimer (NR concentration 180 nM)
Procedure, shortened: as §1

[6] = tested on: PXR:RXRa (NR concentration 270 nM, RXRa partner concentration 90 nM)
Procedure, shortened: as §1

[7] = tested on: PXR homodimer (NR concentration 270 nM)
Procedure, shortened: as §1

[8] = tested on: RARa:RXR (NR concentration 270 nM, RXRa partner concentration 90 nM)
Procedure, shortened: as §1

[9] = tested on: RARa homodimer (NR concentration 270 nM)
Procedure, shortened: as §1

[10] = tested on: RARb:RXRa (NR concentration 270 nM, RXRa partner concentration 90 nM)
Procedure, shortened: as §1

Row | Sequence | PBM binding z-score [1] | PBM binding z-score [2] | PBM binding z-score [3] | PBM binding z-score [4] | PBM binding z-score [5] | PBM binding z-score [6] | PBM binding z-score [7] | PBM binding z-score [8] | PBM binding z-score [9] | PBM binding z-score [10]
1 | CGTACAGGGTCAGCTAGGCCAGAGTAGGGACGGC | 1.75 | 2.64 | 0.166 | -0.287 | 1.47 | 2.28 | -0.805 | 3.32 | -0.147 | 4.16
2 | CGTCCCAGGTCAAGGTCAGTGAAAGAGACTCGAA | 2.24 | 3.62 | 0.134 | -0.571 | 3.49 | 4.05 | 1.33 | 4.43 | 2.12 | 5.02
3 | GCTTACGGGTCAAAGGTGATAGCATGAATAGAAT | 5.42 | 5.3 | 1.11 | 0.857 | 2.81 | 4.78 | -0.0532 | 6.93 | 0.406 | 4.09
4 | GCTATTAGTTGAAAGGGCAACCGCATGATTCTCG | 0.567 | 1.26 | -0.261 | -0.166 | 1.06 | 0.577 | 0.17 | 1.39 | 0.567 | 1.71
5 | ATCTCTAGGGAAAGATAGTTCAGTGAATGCAAAT | 0.0889 | 0.274 | 0.441 | 0.248 | 0.581 | 0.457 | 0.536 | 0.402 | 0.55 | 0.406
6 | CGTCCTAGGTCAGCAGGTCAGTGAAAGCGACGTG | 3.21 | 3.44 | -0.463 | -0.745 | 1.79 | 1.75 | -0.5 | 2.64 | -0.501 | 4.39
7 | GATACATGGTCAAGGCCAGAGTACGCGTATTGAT | 0.0376 | 0.621 | -0.439 | 0.11 | -0.243 | -0.158 | -0.13 | -0.204 | -0.125 | 1.25
8 | GCTTGTAGATCAAGGTTAGGAAAGACTAAGCTAA | 1.45 | 0.637 | -0.619 | 0.0428 | -0.189 | -0.276 | -0.422 | -0.0199 | -0.3 | 0.336
9 | ACTAGTTGGTCAGCTGACGTCACACACAATTCGG | 0.857 | 0.972 | 0.728 | 0.709 | 0.152 | 0.163 | -0.648 | 0.0415 | 0.251 | 0.952
10 | ACTAGCAGGCTAAGGGTCACTCAAGATTAGTCCG | 0.414 | 3.12 | 0.0604 | -0.126 | 1.94 | 3.45 | -0.319 | 4.56 | 0.291 | 3.47
11 | ATCTCTAGGTCACCAAGTTCAGTGAATGCCGAAC | 7.23 | 7.06 | 2.4 | 2.04 | 3.74 | 5.68 | 11.1 | 3.92 | 2.64 | 4.82
12 | AGATTGAGGTTATACGTAGATCAGGGAAGAAAGT | 2.54 | 1.38 | 1.05 | 1.23 | 0.726 | 1.23 | 0.75 | 1.7 | 0.422 | 1.28
13 | ATCTCTAGGTAACAAGTTCAGAGAAAGAGAGGAC | 2.92 | 2.66 | 0.959 | 2.27 | 0.923 | 1.59 | 1.6 | 1.1 | 1.3 | 1.53
14 | TCCTATAGGTAAATGCTAGGTGAAAGTCCGATCT | 2.2 | 1.3 | 0.193 | 0.879 | -0.495 | 0.0422 | -0.266 | 0.694 | 0.208 | 0.523
15 | CCTCGGAGGACAATAGGAGGTCAGAGCTGCCAGA | -0.0175 | 0.979 | -0.47 | -1.32 | 1.01 | 1.76 | 0.364 | 2.08 | -0.149 | 2.29
16 | ATCGCTAGGTAAAGATAGTTCAGTGAATGCAAAT | -0.327 | -0.329 | 0.673 | 0.059 | 0.116 | 0.306 | 0.193 | 0.173 | 0.336 | 0.139
17 | TGACCAAGGTGAAAGGTCGTTGATGCACGCCTTG | 2.01 | 4.8 | 0.518 | -0.282 | 1.58 | 3.75 | -0.00693 | 5.22 | -0.166 | 3.03
18 | TCGAGTAGGTTACCAATGGGTCATTCAGCTTTCT | 3.45 | 2.82 | 0.364 | -0.28 | 1.39 | 1.88 | -0.563 | 2.5 | -0.538 | 1.77
19 | CGTCCAAGGTCAGCTGGTCAGTGAAAGCGACGTG | 2.4 | 2.17 | 0.5 | -0.832 | 2.63 | 2.67 | -0.135 | 3.24 | 1.47 | 4.79
20 | TGTAGTTGGTCAAAGGTCACACACTCGAAATGCG | 1.7 | 6.41 | 2.33 | 2.58 | 5.57 | 6.06 | 1.72 | 7.38 | 3.74 | 4.86
21 | GCTGCTAGGTCAACTGATGCTCAGCTAAAGCTCG | 4.93 | 3.92 | -0.517 | -0.991 | 1.02 | 1.26 | -0.735 | 2.18 | -0.0559 | 4.27
22 | ATCTCTAGGTAACCACGTTCAGTGAATGCCGAAC | 2.95 | 2.6 | 1.15 | 0.998 | 0.238 | -0.177 | 0.023 | -0.2 | 0.526 | 0.324
23 | TCTAGCAGGCCAGAGGGTCACTCTAGAGGTACGG | 0.721 | 0.95 | -0.508 | -0.98 | 0.476 | 1.24 | -0.322 | 2.07 | -0.492 | 2.27
24 | ATCTCTAGATAAGACTCAGTTCAGTGAAGAACGC | -0.453 | -0.237 | -0.428 | 1.1 | -0.287 | 0.428 | 0.883 | -0.0778 | 0.631 | -0.306
